Compound activity as filed in PubChem.
Pf Dd2 growth = inhibitors of Plasmodium falciparum Dd2 growth | 120,000 compounds, 4.3% hits | AID 1347417 | P. falciparum Dd2 growth, SYBR Green, 72 h | Potency, µM (series often up to 28.9 µM), inactives show at the top dose activity, negative = inhibition, most hits filed as inhibitors; active = well fitted inhibition curve with a large enough effect;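 note: plate controls were DMSO vehicle for no effect and reference drug for full effect; nearly all actives have a fitted effect of over 65% in size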
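Infected erythrocytes (Dd2, 0.3% parasitemia, 2.5% hematocrit final) are added to compound in RPMI-1640/Albumax II medium, grown 72 h at 37C in low oxygen, then lysed with saponin/Triton-X containing SYBR Green and read by fluorescence.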
* hit, by the source's call; i = inactive; [ ] = another dose, or the depositor's remark. The entries come from a sample that favours hits as a whole. Potency is the fitted concentration of half-maximal effect.

SMILES | Pf Dd2 growth
Cc1cnc(CC2CCN(C(=O)C(C)c3ccccc3)CC2)n1Cc1ccc(F)cc1 (centres undefined) | 2.2µM*
COc1cccc(C(=O)c2cn(CC(=O)NCc3ccccc3Cl)c3nc(C)ccc3c2=O)c1 | -5%
O=C(Nc1ccc2c(N3CCCC3)ncnc2c1)c1cccc(F)c1 | 2µM*
CCN1CCCN(C(=O)CCC2CCCC2)CC12CCOCC2 | i
O=C(c1nc(-c2ccc(Cl)cc2)c2ccccn12)N1CCCC1 | 11µM*
CCCn1nccc1C(=O)N1CCCC(CCc2cccc(C(F)(F)F)c2)C1 (centres undefined) | i
COc1ccc(CC(=O)N2CCC(Cc3nc(-c4ccc(OC)cc4)no3)CC2)cc1 | i
Cc1ccc(CCNC(=O)c2cc3c(N4CCCC4)nc(C)cn3n2)cc1 | -12%
N#CC1CCN(C(=O)c2nc(-c3ccccc3)c3ccccn23)CC1 | i
NC(=O)[C@@H](Cc1ccccc1)NC(=O)[C@@H]1C[C@@H](NC(=O)c2cnccn2)CCN1C(=O)CSCC(=O)O | -8%
CC1(C)NC(=O)N(CC(=O)N[C@H](Cc2ccccn2)C2CC(O)C2)C1=O (some centres undefined) | -6%
CCc1cc(=O)n(CC(=O)N2CCN(c3ccccc3F)CC2)c(N2CCOCC2)n1 | 7.9µM*
O=C(Nc1ccc(-c2nnc3n2CCCC3)cc1)c1ccc[nH]c1=O | -2%
COc1ccc([C@H]2C[C@@H](O)[C@@H](O)[C@@H]2NCc2cn(C)c3ccccc23)cc1 | 8.9µM*
CCCN(CC1CCOC1)S(=O)(=O)c1ccc2c(c1)OCCO2 (centres undefined) | 20%[5.79 µM]
CN1C(=O)C(c2ccccc2)CC12CCN(C(=O)C1CCC(O)CC1)CC2 (centres undefined) | -12%
COCCCNC(=O)N1CCCOCCNC(=O)[C@@H]2CCC[C@@H]21 | 6%
Cc1ccc(C#N)c(N2CCN(C3CCCC3)C(CCO)C2)n1 (centres undefined) | -20%
CCN(CC)[C@H]1[C@@H]2OC[C@@H](O2)[C@@H](NCc2ccc(OC(F)(F)F)cc2)[C@@H]1O | i
CCc1cccc(NC(=O)N2CC(C(=O)N(C)C)C3(CCOCC3)C2)c1 (centres undefined) | 12%
COc1ccc(C(=O)N2CC(Oc3ccc(-c4nc(-c5ccccc5)no4)cc3)C2)cc1 | 48%[5.79 µM]
COc1ccccc1CN1CCc2nc(C(=O)Nc3cccc(C(F)(F)F)c3)oc2CC1 | -7%
COc1ccccc1-c1nc(C(=O)N(C)C)n2ccccc12 | -8%[44.1 µM]
COc1cccc(-c2cc(-c3ccc(=O)[nH]c3)c3cncn3c2)c1 | i
O=C(c1ccccc1)N1CCC2(CN[S+](=O)([O-])c3cccnc3O2)C1 (centres undefined) | 48%
SMILES | Pf Dd2 growth
Cn1ncc(N2CCC(CNC(=O)c3cn4cccnc4n3)C2)cc1=O (centres undefined) | i
Cn1ccnc1CN1C[C@@H](F)[C@@H](OCc2nc3ccncc3[nH]2)C1 | -10%[44.1 µM]
COc1ccc(-c2noc(C(=O)O)c2[C@@H](C)NC(=O)C2CCCC2)cc1 | -11%[44.1 µM]
CCCN(CCC)CCNC(=O)CN1C(=O)COc2ccc(S(=O)(=O)N3CCC(C)CC3)cc21 | 4.5µM*
COCCOC1CN(C2CCN(C(=O)c3ccc(OC)c(F)c3)CC2)C12CCCCC2 (centres undefined) | i
CN1C(=O)C(c2ccccc2)CC12CCN(C(=O)CN1CCCC1)CC2 (centres undefined) | 6%
COc1ccc(C)cc1NC(=O)CC(=O)Nc1ccc2nc3n(c(=O)c2c1)CCCCC3 | -13%
Cc1cnc(C(=O)N2CCCC(CCc3cccc(F)c3)C2)cn1 (centres undefined) | 2%
CCc1ccc2nc(N(CCN(CC)CC)C(=O)c3cccs3)sc2c1 | -10%
CN(C(=O)Cc1ccc(F)cc1)C1CCCc2ccccc21 (centres undefined) | 16µM*
Cc1cncc(C(=O)N2CC[C@@H](c3ccc4ccccc4c3)[C@H](O)C2)c1 | -15%
O=C(c1ccc2cc[nH]c2c1)N1C[C@@H](CO)[C@H](c2nc(C3CC3)no2)C1 | -12%
Cn1nnnc1C1CCCN(C(=O)c2ccc3cc[nH]c3c2)C1 (centres undefined) | 3%
O=c1n(-c2ccc(F)cc2F)nc2n1CCN(Cc1ccc(F)cc1)C2 | i
CCCCc1ccc(NC(=O)c2ccc(=O)n(Cc3cccc(C)c3)c2)cc1 | i
N#CC1CCN(C(=O)C2CN(c3ccc(F)cc3)C(=O)N2)CC1 (centres undefined) | 14%[44.1 µM]
CN(CC1CCOCC1)C(=O)Nc1ccccc1F | 4%
NC(=O)c1cccc(-c2n[nH]c3c2CC(=O)N(CC2CCOCC2)C3)c1 | 4%[44.1 µM]
COc1cccc(S(=O)(=O)N2CC3(Cc4ccccc4C(=O)N3)C2)c1 | -9%
CC(=O)Nc1ccc(S(=O)(=O)Nc2nc3n(n2)C(c2ccccc2)C=C(c2ccc(Cl)cc2)N3)cc1 (centres undefined) | 13%
CC(=O)NC[C@@H]1C=C(C)[C@H](CC(=O)O)C[C@H]1C(C)C | 44%[44.1 µM]
CCCCNCc1ccc(OCC(O)CN2CCSCC2)c(OC)c1 (centres undefined) | -29%
c1ccc(Cc2noc(CCn3ccnc3-c3ccncc3)n2)cc1 | 2%
COc1c(C)cccc1C(=O)N1CCC2(CC1)Nc1ccccc1NC2=O | -2%
O=C(Cn1c2c(c(=O)n1Cc1ccccc1)CCN(Cc1ccccc1)C2)NCc1ccc2c(c1)OCO2 | -6%
SMILES | Pf Dd2 growth
COc1ccccc1N1CCN(CCCNC(=O)c2cnn(-c3cccc(Cl)c3)c2C2CCN(C(=O)OC(C)(C)C)CC2)CC1 | 2µM*
OC1CCOC2(CCN(Cc3ccc(Br)o3)CC2)C1 (centres undefined) | 2%
O=C1CN(C(=O)CCC(=O)N2CCCC(c3nc(C4CCOCC4)no3)C2)c2ccccc2N1 (centres undefined) | -13%
Cc1cccc(C(=O)Nc2c(C(=O)N3CCN(c4ccc(F)cc4)CC3)oc3ccccc23)c1 | 13µM*
N#Cc1cccc(CN2CC(CNC(=O)C3CCOCC3)C3(C2)CN(c2ccccc2)C3)c1 (centres undefined) | i
CCOC(=O)C1CCN(C(=O)CC(c2ccc(Cl)cc2)c2cn(C)c3ccccc23)CC1 (centres undefined) | 4µM*
c1cnc2nc(C3CCNC3)[nH]c2c1 (centres undefined) | 24%[44.1 µM]
COc1ccc(NC(=O)c2cc3c(C)nn(-c4ccccc4)c3s2)c(OC)c1 | i
Cc1ccc(Cl)cc1NC(c1ccc(F)cc1)c1nnc(-c2ccccc2)o1 (centres undefined) | 13µM*
O=Cc1cccc(-c2cccc(C(F)(F)F)c2)c1 | i
CN1CCCN(S(=O)(=O)c2ccc3c(c2)OCCO3)c2ccccc21 | -23%
COc1cc(C2c3c(-c4cc(C)ccc4O)n[nH]c3C(=O)N2Cc2ccco2)cc(OC)c1OC (centres undefined) | i
Cc1ccc(C)c(CN2CCC(CNC(=O)Cn3ncc4c([nH]c5ccccc54)c3=O)CC2)c1 | -19%
CCn1cc(CN2CCCC(c3nc4c(C)cccc4[nH]3)C2)cc1C#N (centres undefined) | 13µM*
CNC(=O)[C@@H]1CN(C(=O)c2nn(C)c3ccccc23)C[C@H]1COC | -23%
CCN1C(=O)c2ccccc2S(=O)c2ccc(C(=O)N3CCN(c4ccccc4)CC3)cc21 (centres undefined) | i
CCc1ccc(NC(=O)Cn2c(-c3ccc(Cl)cc3)nc(C)c(CCO)c2=O)cc1 | -12%
CC1CCN(C(=O)c2c(NC(=O)c3ccccc3Cl)sc3c2CCC(C(C)(C)C)C3)CC1 (centres undefined) | 11µM*
CCN1CCC2(Cc3ccccc3CN(C(=O)Cc3ccccc3)C2)C1 (centres undefined) | 11µM*
CN(Cc1ccccc1)C(=O)CN1C(=O)COc2ccc(C(=O)COc3ccc(F)cc3)cc21 | i
